Source: PubChem (Sanford-Burnham Center for Chemical Genomics)
The list is not random: actives were taken first. Their share in the collection is about 28%.
CYP2C19 activ: increases human CYP2C19 enzyme activity; recombinant CYP2C19, luciferin-H EGE luminescence; stronger effect = higher value; 0 = fully inhibited enzyme, 1 = untreated enzyme; P33261; 96,000 tested, under 10 active; activation factor at 5 µM; AID 1025;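 active means activation factor of at least 2 at 5 µM in the primary screen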;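 further: 0 = wells with 2.5 mM tranylcypromine and 1 = vehicle-only wells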
CYP2C9 act: CYP2C9 (human) activation; P11712; recombinant CYP2C9, luciferin-H conversion, luminescence; stronger effect = higher value; factor 1 = untreated enzyme, 0 = blocked; activation factor at 5 µM; actives 1.4% (n = 96,000);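 active means activation factor of 2 or more for CYP2C9 at a 5 µM dose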;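 further: 0 = sulfaphenazole-blocked wells and 1 = vehicle-only wells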
CD11b adhes inh: inhibitors of human CD11b/CD18 binding to fibrinogen. P05107+P11215. K562 CD11b/CD18 adhesion to fibrinogen, ATPlite luminescence; Mn2+ added to activate the integrin. inhibition, % at 10 µM. actives 0.54% (n = 93,000). AID 1497;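 active means primary inhibition of 50% or more at 10 µM, then 40% or more on retest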
Target sequence (P05107 whole entry, looked up, other chains not shown): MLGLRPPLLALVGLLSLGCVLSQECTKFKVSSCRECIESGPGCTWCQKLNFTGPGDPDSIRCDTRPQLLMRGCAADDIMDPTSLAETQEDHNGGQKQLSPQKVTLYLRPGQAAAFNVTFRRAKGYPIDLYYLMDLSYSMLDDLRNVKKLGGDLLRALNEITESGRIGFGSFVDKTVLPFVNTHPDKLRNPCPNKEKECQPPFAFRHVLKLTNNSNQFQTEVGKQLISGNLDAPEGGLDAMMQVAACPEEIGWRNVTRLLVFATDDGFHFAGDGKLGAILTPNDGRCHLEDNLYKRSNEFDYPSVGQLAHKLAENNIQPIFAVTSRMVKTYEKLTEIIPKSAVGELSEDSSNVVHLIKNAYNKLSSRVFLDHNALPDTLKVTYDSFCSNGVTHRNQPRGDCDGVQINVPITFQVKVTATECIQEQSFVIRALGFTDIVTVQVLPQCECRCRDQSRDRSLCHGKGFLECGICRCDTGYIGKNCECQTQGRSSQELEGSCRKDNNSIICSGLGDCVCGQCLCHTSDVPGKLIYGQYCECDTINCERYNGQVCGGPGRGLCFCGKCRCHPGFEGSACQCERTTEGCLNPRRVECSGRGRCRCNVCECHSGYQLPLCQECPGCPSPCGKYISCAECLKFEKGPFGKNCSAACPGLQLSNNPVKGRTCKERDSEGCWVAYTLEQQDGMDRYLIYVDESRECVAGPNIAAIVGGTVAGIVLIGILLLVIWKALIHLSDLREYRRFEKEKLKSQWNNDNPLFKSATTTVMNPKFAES
CYP2C9 inh: inhibitors of human CYP2C9 | CYP2C9 Supersomes, luciferin-H conversion, luminescence | inhibition, % at 5 µM | actives 20% (n = 96,000) | AID 777;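 active means blocking of liver enzyme CYP2C9 beyond about 50% at 5 µM, limit read from the data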
CYP2C19 inhib: human CYP2C19 inhibition | actives 21% (n = 96,000) | inhibition, % at 5 µM | AID 778 | P33261 | CYP2C19 Supersomes, luciferin-H EGE luminescence, 30 min;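 active means CYP2C19 inhibition above a set limit at 5 µM in the primary screen, cut at about 50% in these data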;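 further: plate controls were negative control wells for no effect and 2.5 mM tranylcypromine positive control for full effect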
CD11b adhes enh: CD11b/CD18-fibrinogen binding enhancement | K562 CD11b/CD18 adhesion to fibrinogen, ATPlite luminescence | actives 0.07% (n = 93,000) | P05107+P11215 | activation, % at 10 µM | AID 1499;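 active means 10 µM primary screen giving 50% or more activity, confirmed by 40% or more on retest at that dose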
Numbers without * were called inactive; . = no result shown.

SMILES	CYP2C19 activ	CYP2C9 act	CD11b adhes inh	CYP2C9 inh	CYP2C19 inhib	CD11b adhes enh
CC(=O)NN1C(=O)c2ccc(Oc3cccc([N+](=O)[O-])c3)cc2C1=O	0.9	0.9	.	12	6	.
N#CC1=C(N)n2c(s/c(=C\c3ccco3)c2=O)=C(C#N)C1c1ccco1 (stereo not given)	0.9	0.5	8	51*	5	-5
N#Cc1ccc(Cn2c(=O)c(C#N)c3n(c2=O)CCC3)cc1	0.1	1.2	0	-19	89*	-3
CCOC(=O)C1=C(c2ccccc2)Nc2ncnn2C1c1cc(OC)ccc1OC (stereo not given)	0.7	0.6	-12	39	33	1
O=C(CCCn1c(=S)[nH]c2ccccc2c1=O)N1CCCCC1	0.2	0.7	-9	34	81*	-4
CCCCNC(=O)c1onc(CSc2ccccc2F)c1C(=O)O	1	0.4	-8	57*	0	-4
O=C(N[C@@H](Cc1ccccc1)C(=O)NC1CCCCCC1)c1ccco1	0.9	0.8	-3	20	10	-3
Fc1ccc(Nc2nc(Oc3ccccc3F)nc(N3CCCC3)n2)cc1	1.2	0.6	19	39	-19	1
COc1ccc(CN(C)C2c3ccccc3-c3ccccc32)cc1	.	.	-4	.	.	3
Cc1csc(NC(=O)c2cc(-c3ccccc3)nc3ccccc23)n1	.	.	-8	.	.	8
c1ccc(CN2CCN(C3=Nc4cccc5cccc3c45)CC2)cc1	0.4	0.9	2	14	57*	-1
CCOC(=O)C1=C(CSc2nc(-c3ccncc3)ccc2C#N)OC(N)=C(C#N)C1c1cccnc1 (stereo not given)	0	0	-8	96*	99*	-3
CCOc1ccccc1NC(=O)N1CCCC(c2nc3c(nnn3Cc3ccc(C)cc3)c(=O)[nH]2)C1 (stereo not given)	0.9	0.9	23	6	14	3
COc1ccccc1NC(=O)CSc1nnc(COc2ccc(Cl)cc2)n1Cc1ccco1	0.8	0.8	-8	23	21	2
COc1ccc2c(c1)c(=O)oc1cc(OCC(=O)N3CCc4ccccc4C3)ccc12	0.6	0.4	-8	61*	40	20
COc1cc(C(=O)OCC(=O)NCc2ccco2)cc(OC)c1OC	0.6	1	-3	4	40	-3
COC(=O)c1nn(-c2ccccc2)c(Cl)c1/C=N/OCc1ccc(Cl)cc1Cl	0.7	0.3	.	67*	29	.
Cc1nnsc1NC(=O)OCC(C)(C)C	1	1.2	6	-19	2	-4
Cc1cc(NC(=O)CCCC(=O)Nc2ccc(F)cc2)no1	0.5	0.6	-44	37	46	0
CC(C)C(OC(=O)c1cccs1)C(=O)NCc1ccco1 (stereo not given)	0.4	0.6	-13	42	60*	-2
CC1=C(C(=O)Nc2ccc(Cl)cc2)C2(CCCCC2)C(C(N)=O)C(=S)N1 (stereo not given)	.	.	1	.	.	6
COc1cc(OC)cc(C(=O)N2CCC(n3c(C)nc4cc(F)ccc43)CC2)c1	0.9	0.3	7	67*	15	-1
O=C(O)CNC(=O)C1COc2ccccc2O1 (stereo not given)	0.9	0.7	0	26	8	-3
Cc1ccc(N(C)S(=O)(=O)c2cccc(C(=O)NC3=NCCS3)c2)cc1	0.6	0.3	7	69*	41	-4
CCOC(=O)CC1=C(C(=O)OCC)C(c2cc(OC)c(OC)cc2OC)C(C#N)=C(N)O1 (stereo not given)	0.7	0.5	-28	48	33	6
SMILES	CYP2C19 activ	CYP2C9 act	CD11b adhes inh	CYP2C9 inh	CYP2C19 inhib	CD11b adhes enh
Cc1ccc(C(=O)C[n+]2ccc(-c3nnc4n3CCC4)cc2)cc1	.	.	2	.	.	-2
Cc1cc(NCCO)nc(N2CCOCC2)n1	1.2	1	21	-2	-17	-5
CCOC(=O)N1CCN(C(=O)Nc2ccccc2Cl)CC1	0.8	1	-12	-5	16	6
CCOc1ccc(OCC)c(NC(=O)CN2CCC(NC(=O)c3cccc(F)c3)CC2)c1	0.3	0.3	-2	68*	74*	-5
C=CCNC(=O)NS(=O)(=O)c1ccc(C)cc1	0.9	1	-10	0	6	0
C=CCn1c(SCC(=O)Nc2ncc(Cc3cc(C(F)(F)F)ccc3Cl)s2)nnc1-c1ccncc1	0.6	0.8	-1	21	38	21
O=C(CSc1nc(-c2ccco2)cc(C(F)(F)F)n1)Nc1cccnc1	0.7	0.5	-2	53*	26	0
COc1ccccc1-c1cc(C(=O)Nc2ccccc2SC)no1	1.1	1.5	4	-50	-12	-3
